Records with an inconclusive call do not appear. Entries that show only a call come without a potency. A number with no mark means an inactive call. Active and inactive are the calls of the source. The call rests on the fitted dose curve; in most records, active means well fitted curve in the direction sought with a large enough effect; inconclusive means small, poorly fitted or top-dose-only effect, or another doubt; inactive means no such curve, though single readings can be large; an effect the other way counts as inactive or inconclusive.
How the values were obtained:
[1] = Primary qHTS for inhibitors of La Crosse Virus (LACV) - induced cell death in SH-SY5Y cells (AID 1508616);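 further: top concentration of the series differs between compounds; higher means more rescue of cells from virus-induced death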
Method in brief: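 Luminescent ATP readout (ATPLite 1step, 5 min room temperature) measured rescue from LACV-induced death after 6 days of infection at 0.01 MOI; normalized to infected DMSO wells and uninfected DMSO wells.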

[2] = target: Calcium and integrin-binding protein 1 (Homo sapiens) (UniProt Q99828); test: Validation qHTS for Identification of Calcium Integrin Binding protein 1 (CIB1) Competitor (AID 1508618)
Method in brief: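 Displacement of FITC-alphaIIb peptide (100 nM) from CIB1-GST (1 uM) is monitored by polarization in quantitative HTS format; buffer carries 5 mM CaCl2 and 125 mM NaCl at pH 7.4, incubations are at room temperature.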

[3] = Primary qHTS for small molecule stabilizers of the endoplasmic reticulum resident proteome: Secreted ER Calcium Modulated Protein (SERCaMP) assay (AID 1508630)
Method in brief: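 GLuc-SERCaMP-expressing SH-SY5Y cells, pretreated 16 h with compound, are challenged with thapsigargin to empty ER calcium stores; after 4 h, coelenterazine is added directly to the medium and luminescence is imaged.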

Papain (Carica papaya) = Papain (Carica papaya) (UniProt P00784); test: Primary qHTS assay for inhibitors of the protease papain (AID 1645873);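 further: papain turnover of Z-FR-AMC read as the AMC fluorescence gain over 10 min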; further: potency means the concentration at half of the fitted maximal effect
Sequence of Papain (Carica papaya) (P00784 whole entry, looked up): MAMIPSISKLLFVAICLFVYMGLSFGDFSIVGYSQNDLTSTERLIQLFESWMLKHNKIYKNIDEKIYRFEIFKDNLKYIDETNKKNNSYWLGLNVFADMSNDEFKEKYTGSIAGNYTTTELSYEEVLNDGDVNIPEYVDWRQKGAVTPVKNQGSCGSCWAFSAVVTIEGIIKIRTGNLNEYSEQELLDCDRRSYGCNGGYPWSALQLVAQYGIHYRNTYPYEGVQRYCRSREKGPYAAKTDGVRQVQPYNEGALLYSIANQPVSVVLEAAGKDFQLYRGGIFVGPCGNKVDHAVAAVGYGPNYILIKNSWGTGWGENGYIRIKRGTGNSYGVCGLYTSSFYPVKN

Sequence of Calcium and integrin-binding protein 1 (Homo sapiens) (Q99828 whole entry, looked up): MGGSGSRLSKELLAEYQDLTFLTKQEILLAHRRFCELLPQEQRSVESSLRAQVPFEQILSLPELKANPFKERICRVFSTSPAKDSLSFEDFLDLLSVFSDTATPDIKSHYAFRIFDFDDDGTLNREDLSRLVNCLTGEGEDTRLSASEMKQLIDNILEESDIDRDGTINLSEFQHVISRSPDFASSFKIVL

| Structure (SMILES) | Potency [1] | Potency [2] | Potency [3] | Potency (Papain (Carica papaya)) |
| --- | --- | --- | --- | --- |
| CC(N)(C(=O)O)c1ccc(C(=O)O)cc1 (stereo not given) | inactive | inactive | inactive | inactive |
| CC(C)NCC(O)COc1ccc(CC(N)=O)cc1 (stereo not given) | inactive | inactive | inactive | inactive |
| COc1ccc2c(c1)c(CC(=O)O)c(C)n2C(=O)c1ccccc1 | inactive | inactive | inactive | inactive |
| CCCOC(=O)c1c(-c2ccccc2)nc(CC)c(C(=O)SCC)c1CCC | inactive | inactive | inactive | inactive |
| CC(N)=O | inactive | inactive | inactive | inactive |
| NC(N)=NC(N)=Nc1cccc(Cl)c1 | inactive | inactive | inactive | inactive |
| O=c1ccc2c(OCCCCc3ccccc3)c3ccoc3cc2o1 | inactive | inactive | inactive | inactive |
| COc1cc([C@@H]2c3cc4c(cc3[C@H](O)C3COC(=O)[C@@H]32)OCO4)cc(OC)c1OC (stereo not given in full) | inactive | inactive | inactive | inactive |
| CN(C)CCCc1cc(C(=O)Nc2ccc(-c3ccncc3)cc2)ccc1O | inactive | inactive | inactive | inactive |
| O=C1C2C=CC=CC2=NC(=S)N1CCN1CCC(=C(c2ccc(F)cc2)c2ccc(F)cc2)CC1 (stereo not given) | inactive | inactive | inactive | inactive |
| C#CCn1c(=O)c2c(ncn2C)n(C)c1=O | inactive | inactive | inactive | inactive |
| COc1ccccc1N1CCN(CCCCN2C(=O)c3ccccc3C2=O)CC1 | inactive | inactive | inactive | inactive |
| CSC(N)=NCCC[C@H](N)C(=O)O | inactive | inactive | inactive | inactive |
| CN1CC(O)C(O)C(O)C1CO (stereo not given) | inactive | inactive | inactive | inactive |
| CCCn1c(=O)c(C)cn2nc(N)nc12 | inactive | inactive | inactive | 28.2 µM (active) |
| CNCCNS(=O)(=O)c1cccc2cnccc12 | inactive | inactive | inactive | inactive |
| CC1CNCCN1S(=O)(=O)c1cccc2cnccc12 (stereo not given) | inactive | inactive | inactive | inactive |
| O=C(O)C1=CCCN(CCON=C(c2ccccc2)c2ccccc2)C1 | inactive | inactive | inactive | inactive |
| CC1CCN(CC[C@H]2CCCN2S(=O)(=O)c2cccc(O)c2)CC1 | inactive | inactive | inactive | inactive |
| OC[C@H]1O[C@@H](n2cnc3cncnc32)[C@H](O)[C@@H]1O | inactive | inactive | inactive | inactive |

| Structure (SMILES) | Potency [1] | Potency [2] | Potency [3] | Potency (Papain (Carica papaya)) |
| --- | --- | --- | --- | --- |
| CC(N)(Cc1ccc(O)cc1)C(=O)O (stereo not given) | inactive | inactive | inactive | inactive |
| COC(=O)C(N)Cc1ccc(Cl)cc1 (stereo not given) | inactive | inactive | inactive | inactive |
| CNc1cc(NS(=O)(=O)c2ccc(N)cc2)nc(NC)n1 | inactive | inactive | inactive | inactive |
| CCCN(CCc1ccccc1)C1CCc2c(O)cccc2C1 (stereo not given) | inactive | inactive | inactive | inactive |
| N[C@H](C(=O)O)c1cc(O)cc(O)c1 | inactive | inactive | inactive | inactive |
| CC(=O)NNC(=O)N1Cc2ccccc2Oc2ccc(Cl)cc21 | inactive | inactive | inactive | inactive |
| Cn1cc(C(=O)OCC2CCN(CCNS(C)(=O)=O)CC2)c2ccccc21 | inactive | inactive | inactive | inactive |
| NC(N)=N[C@@H](CCC(=O)O)C(=O)O | inactive | inactive | inactive | inactive |
| CCC1(O)CC2CN(CCc3c([nH]c4ccccc34)[C@@](C(=O)OC)(c3cc4c(cc3OC)N(C=O)C3[C@]45CCN4CC=C[C@@](CC)([C@@H](OC(C)=O)[C@]3(O)C(=O)OC)[C@H]45)C2)C1 (stereo not given in full) | inactive | inactive | inactive | inactive |
| COc1ccccc1N1CCN(CCCCNC(=O)c2ccc3ccccc3c2)CC1 | inactive | inactive | inactive | inactive |
| O=[N+]([O-])c1cccc2cn[nH]c12 | inactive | inactive | inactive | inactive |
| Nn1nnc2ccccc21 | inactive | inactive | inactive | inactive |
| NC1(C(=O)O)CCCCC1 | inactive | inactive | inactive | inactive |
| CCn1c(=O)[nH]c2cc(Cl)c(Cl)cc21 | inactive | inactive | inactive | inactive |
| CN(CC[C@@H](Oc1ccc(C(F)(F)F)cc1)c1ccccc1)CC(=O)O | inactive | inactive | inactive | inactive |
| CCCCCC[C@@H]([C@@H](C)O)n1cnc2c(N)ncnc21 | inactive | inactive | inactive | inactive |
| COc1cc(C(O)CO)ccc1O (stereo not given) | inactive | inactive | inactive | inactive |
| NCCCNCCCCNCCCN | inactive | inactive | inactive | inactive |
| CN[C@H](CC(=O)O)C(=O)O | inactive | inactive | inactive | inactive |
| O=c1ccn([C@@H]2O[C@H](COP(=O)(O)OP(=O)(O)O)[C@@H](O)[C@H]2O)c(=O)[nH]1 | inactive | inactive | inactive | inactive |
